According to PubChem BioAssay (Tox21):
Inconclusive results are not listed. Entries that show only a call come without a potency. Active and inactive are the calls of the source. The call rests on the fitted dose curve; in most records, active means well fitted activation curve with a large enough effect in the repeat runs; inconclusive means weak or mixed curves; inactive means flat fitted curve, though single readings scatter.

Assay: A CellTox Green Cytotoxicity Assay to monitor cytotoxicity in HEK293 cells - 8 hour (AID 1224884); further: nearly all actives have a fitted effect of over 35% in size
Conditions: CellTox Green fluorescence; series mostly up to 76.8 µM
How it was run: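 Read-out: fluorescence of a cell-impermeant cyanine dye staining DNA of dead cells, proportional to cytotoxicity. HEK293, 600 cells/well with reagent, compound (23 nL DMSO) added after 5 h; reads at 0, 8, 16, 24, 32, 40 h.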
Potency means the concentration at half of the fitted maximal effect.

| Compound | Potency |
| --- | --- |
| Cn1cc(C(=O)[C@@H]2CCc3nc[nH]c3C2)c2ccccc21 | inactive |
| Cc1cc(C2CCCCC2)n(O)c(=O)c1 | inactive |
| Cc1[nH]nc2c1N=C(c1ccccc1Cl)c1cc([N+](=O)[O-])ccc1N2 | inactive |
| CC1=C(C(=O)OC(C)C)C(c2cccc([N+](=O)[O-])c2)C(C(=O)OC2CN(C(c3ccccc3)c3ccccc3)C2)=C(N)N1 (stereo unspecified) | inactive |
| CCCCc1oc2ccc(NS(C)(=O)=O)cc2c1C(=O)c1ccc(OCCCN(CCCC)CCCC)cc1 | 23.9 µM (active) |
| OCCCCCCCCCCCCBr | inactive |
| Cc1ccc(-n2nc(C(C)(C)C)cc2NC(=O)Nc2ccc(OCCN3CCOCC3)c3ccccc23)cc1 | inactive |
| C/C(=C(/OCCOc1ccc(Cl)cc1)c1ccc(Cl)cc1Cl)n1ccnc1 | inactive |
| NNc1nc(-c2ccc(N)cc2)cs1 | inactive |
| Nc1nc2ccccc2n1Cc1ccc(F)cc1 | inactive |
| OCCN(CCO)c1nc(N2CCCCC2)c2nc(N(CCO)CCO)nc(N3CCCCC3)c2n1 | 21.3 µM (active) |
| CCCCCCCCn1sc(Cl)c(Cl)c1=O | 2.45 µM (active) |
| Clc1ccccc1C(c1ccccc1)(c1ccccc1)n1ccnc1 | inactive |
| [Cl][Au]([Cl])[Cl] | inactive |
| Oc1c(Cl)cc(Cl)c2cccnc12 | inactive |
| O=C(NOCC1CC1)c1ccc(F)c(F)c1Nc1ccc(I)cc1Cl | inactive |
| O=C(N/N=C/c1ccccc1O)c1ccncc1 | inactive |
| ON=C1CCCC1 | inactive |

| Compound | Potency |
| --- | --- |
| Nc1ccccc1O | inactive |
| [O-][n+]1ccccc1SSc1cccc[n+]1[O-] | 10.4 µM (active) |
| CCCCCCCCS(=O)C(C)Cc1ccc2c(c1)OCO2 (stereo unspecified) | inactive |
| NNc1nc(-c2ccccc2)cs1 | inactive |
| CCCCC(CC)CN=C(N)NC(N)=NCCCCCCN=C(N)NC(N)=NCC(CC)CCCC (stereo unspecified) | 13.4 µM (active) |
| CCCCCCCCCCCC[N+](C)(C)CCCCCCCCCCCC | 19.5 µM (active) |
| CC1=NC(C)OC1C (stereo unspecified) | inactive |
| C/C=C(\C)C(=O)OCc1ccccc1 | inactive |
| COCCCC/C(=N\OCCN)c1ccc(C(F)(F)F)cc1 | inactive |
| CCCCCCCCNC(C)C(O)c1ccc(SC(C)C)cc1 (stereo unspecified) | 21.3 µM (active) |
| [Cl][Bi]([Cl])([c]1ccccc1)([c]1ccccc1)[c]1ccccc1 | 43.4 µM (active) |
| OCCN1CCN(CC/C=C2/c3ccccc3Sc3ccc(C(F)(F)F)cc32)CC1 | 23.9 µM (active) |
| O=c1cccccc1O | inactive |
| CC(C)c1ccc2c(c1)CC[C@H]1[C@](C)(CN)CCC[C@]21C | 38.9 µM (active) |
| CCCCCOc1ccccc1/C(=C\SC)n1ccnc1 | inactive |
| CCCC1O[C@@H]2C[C@H]3[C@@H]4CCC5=CC(=O)C=C[C@]5(C)[C@H]4[C@@H](O)C[C@]3(C)[C@]2(C(=O)CO)O1 (stereo partly specified) | inactive |
| O=C(Nc1cccc([N+](=O)[O-])c1)c1cc2ccccc2cc1O | inactive |
| Cc1cc(O)c2ccccc2c1O | 9.52 µM (active) |
